Test results reported in PubChem BioAssay AID1159580 (chemical genetic matrix, 2015).
Several values for one entry are separate records, joined by “and”; a condition that tells them apart may be missing. Identical values can stand only once. Screen size: about 5,500 compounds; about 2,000 (36%) were called active. Not shown: some 18% with an inconclusive outcome. No stated cut-off is given here; in the data, active means normalized growth mostly below about 0.91 (no sharp cut-off); inconclusive means no clear call, values can overlap the other calls; inactive means mostly above about 0.92. Some of the results follow.

Test: chemical genetic growth profiling, strain panel (AID 1159580);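 further: tested at 20 µM; growth read once vehicle control cultures reached saturation at 30 °C; 1 = growth at the plate median or of vehicle wells; lower values mean less growth of the strain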
Settings: S. cerevisiae deletion strains, growth OD

Measured: normalized growth

CC1(C)CC2C1CCC1(C)OC1CCC2(C)O (centres undefined)
inactive: locus YAL013W, strain DEP1, active compounds read low 1.02 | locus YAL021C, strain ccr4, active compounds read low 1.01 | locus YAL026C, strain drs2, active compounds read low 1.05 | locus YAL030W, strain snc1, active compounds read low 1.03 | locus YBL061C, strain skt5, active compounds read low 1.04 | locus YBR009C, strain hhf1, active compounds read low 1.06 | locus YBR021W, strain FUR4, active compounds read low 1.01 | locus YBR023C, strain chs3, active compounds read low 1.05 | locus YBR171W, strain sec66, active compounds read low 1.06 | locus YBR229C, strain ROT2, active compounds read low 1 | locus YBR231C, strain swc5, active compounds read low 1.04 | locus YBR279W, strain paf1, active compounds read low 1.03 | locus YCL011C, strain gbp2, active compounds read low 1.04 | locus YCL016C, strain dcc1, active compounds read low 1.03 | locus YCL029C, strain bik1, active compounds read low 1.03 | locus YCL061C, strain MRC1, active compounds read low 1.04 | locus YCL069W, strain vba3, active compounds read low 1.04 | locus YCR088W, strain abp1, active compounds read low 1.04 | locus YDL005C, strain med2, active compounds read low 1.03 | locus YDL035C, strain GPR1, active compounds read low 1.03 | locus YDL040C, strain nat1, active compounds read low 1.03 | locus YDL074C, strain BRE1, active compounds read low 1.07 | locus YDL101C, strain DUN1, active compounds read low 1.03 | locus YDL185W, strain tfp1, active compounds read low 1.01 | locus YDL192W, strain arf1, active compounds read low 1.03 | locus YDR001C, strain nth1, active compounds read low 1.03 | locus YDR069C, strain doa4, active compounds read low 1.06 | locus YDR101C, strain arx1, active compounds read low 0.987 | locus YDR137W, strain rgp1, active compounds read low 1.07 | locus YDR159W, strain sac3, active compounds read low 1.11 | locus YDR162C, strain NBP2, active compounds read low 1.06 | locus YDR195W, strain ref2 1.01 | locus YDR297W, strain sur2, active compounds read low 1.05 | locus YDR318W, strain mcm21, active compounds read low 1.04 | locus YDR334W, strain swr1, active compounds read low 1.04 | locus YDR335W, strain msn5, active compounds read low 1.04 | locus YDR388W, active compounds read low 1.02 | locus YDR392W, strain spt3, active compounds read low 1.01 | locus YDR502C, strain sam2, active compounds read low 1.06 | locus YEL003W, strain gim4, active compounds read low 1.04 | locus YEL037C, strain rad23, active compounds read low 1.03 | locus YEL061C, strain CIN8 (second series), active compounds read low 1.03 | locus YEL061C, strain CIN8, active compounds read low 1.02 | locus YER015W, strain faa2, active compounds read low 1.04 | locus YER016W, strain bim1, active compounds read low 1.04 | locus YER110C, active compounds read low 1.01 | locus YER111C, strain swi4, active compounds read low 1.03 | locus YER155C, strain BEM2 (second series), active compounds read low 1.07 | locus YER155C, strain BEM2, active compounds read low 1.03 | locus YER167W, strain BCK2, active compounds read low 1.01 | locus YFR010W, strain ubp6, active compounds read low 1.05 | locus YGL078C, strain dbp3, active compounds read low 1.02 | locus YGL086W, strain mad1, active compounds read low 1.02 | locus YGL167C, strain pmr1, active compounds read low 1.03 | locus YGL173C, strain kem1, active compounds read low 1.06 | locus YGL227W, strain vid30, active compounds read low 1.03 | locus YGL240W, strain doc1, active compounds read low 1.04 | locus YGL248W, strain PDE1, active compounds read low 1.05 | locus YGL253W, strain hxk2, active compounds read low 1.07 | locus YGR135W, strain pre9, active compounds read low 1.04 | locus YGR252W, strain gcn5, active compounds read low 1.17 | locus YHR013C, strain ard1, active compounds read low 1.05 | locus YHR027C, strain rpn1, active compounds read low 1.06 | locus YHR030C, strain SLT2, active compounds read low 1.02 | locus YHR079C, strain IRE1 (second series), active compounds read low 1.01 | locus YHR079C, strain IRE1, active compounds read low 1.04 | locus YHR094C, strain hxt1, active compounds read low 1.01 | locus YHR129C, strain ARP1, active compounds read low 1.02 | locus YHR142W, strain chs7, active compounds read low 1.06 | locus YHR200W, strain rpn10, active compounds read low 1.04 | locus YIL066C, strain RNR3, active compounds read low 1.02 | locus YIL073C, strain SPO22, active compounds read low 1.12 | locus YIL125W, strain kgd1, active compounds read low 1.01 | locus YIR030C, strain dcg1, active compounds read low 1.01 | locus YJL092W, strain hpr5, active compounds read low 1.04 | locus YJL095W, strain BCK1 (second series), active compounds read low 1.03 | locus YJL095W, strain BCK1, active compounds read low 1.08 and 1.04 | locus YJL115W, strain asf1, active compounds read low 1.04 | locus YJL129C, strain trk1, active compounds read low 1.08 | locus YJL134W, strain LCB3, active compounds read low 1.02 | locus YJL154C, strain vps35, active compounds read low 1.03 | locus YJL164C, strain tpk1, active compounds read low 1.04 | locus YJL166W, strain qcr8, active compounds read low 1.05 | locus YJL168C, strain set2, active compounds read low 1.02 | locus YJL187C, strain SWE1 (second series), active compounds read low 1.06 | locus YJL187C, strain SWE1, active compounds read low 1.05 | locus YJR043C, strain POL32, active compounds read low 1.04 | locus YJR066W, strain TOR1, active compounds read low 0.961 | locus YKL009W, strain mrt4, active compounds read low 1.01 | locus YKL068W, active compounds read low 1 | locus YKL085W, strain MDH1 (second series), active compounds read low 1 | locus YKL085W, strain MDH1, active compounds read low 1 | locus YKL160W, strain elf1, active compounds read low 1.02 | locus YKR001C, strain vps1, active compounds read low 1.1 | locus YKR026C, strain gcn3, active compounds read low 1.04 | locus YKR091W, strain srl3, active compounds read low 1.02 | locus YLL001W, strain dnm1, active compounds read low 1.01 | locus YLL026W, active compounds read low 1.04 | locus YLL041C, strain sdh2, active compounds read low 1.03 | locus YLR027C, strain aat2, active compounds read low 1.05 | locus YLR039C, strain RIC1, active compounds read low 1.2 | locus YLR058C, strain SHM2, active compounds read low 1.05 | locus YLR102C, strain apc9, active compounds read low 1.01 | locus YLR113W, strain HOG1, active compounds read low 1.03 | locus YLR221C, strain rsa3, active compounds read low 1.07 | locus YLR258W, strain gsy2, active compounds read low 1.05 | locus YLR262C, strain YPT6 (second series), active compounds read low 1.06 | locus YLR268W, strain sec22, active compounds read low 1.04 | locus YLR320W, strain mms22, active compounds read low 1.07 | locus YLR342W, strain FKS1 (second series), active compounds read low 1.09 | locus YLR342W, strain FKS1, active compounds read low 1.05 | locus YLR357W, strain rsc2, active compounds read low 1.07 | locus YLR370C, strain arc18, active compounds read low 1.04 | locus YLR371W, strain rom2, active compounds read low 0.999 | locus YLR384C, strain iki3, active compounds read low 1.05 | locus YLR418C, strain cdc73, active compounds read low 1.11 | locus YML016C, strain PPZ1, active compounds read low 1.01 | locus YML032C, strain rad52, active compounds read low 1.04 | locus YML120C, strain ndi1, active compounds read low 1.03 | locus YML124C, strain tub3, active compounds read low 0.999 | locus YMR058W, strain fet3, active compounds read low 1.05 | locus YMR078C, strain ctf18, active compounds read low 1.01 | locus YMR125W, strain sto1, active compounds read low 1.05 | locus YMR129W, active compounds read low 1.02 | locus YMR205C, strain PFK2, active compounds read low 1.06 | locus YMR223W, strain ubp8, active compounds read low 1.05 | locus YMR231W, strain pep5, active compounds read low 1.04 | locus YMR263W, strain SAP30, active compounds read low 1.02 | locus YMR307W, strain GAS1, active compounds read low 1.1 | locus YNL067W, strain RPL9B, active compounds read low 1.03 | locus YNL071W, strain lat1, active compounds read low 1.04 | locus YNL128W, strain TEP1, active compounds read low 1.04 | locus YNL153C, strain GIM3, active compounds read low 1.05 | locus YNL183C, strain NPR1, active compounds read low 0.975 | locus YNL209W, strain ssb2, active compounds read low 1.03 | locus YNL233W, strain BNI4, active compounds read low 1.07 | locus YNL248C, strain rpa49, active compounds read low 1.05 | locus YNL250W, strain rad50, active compounds read low 1.04 | locus YNL271C, strain bni1, active compounds read low 1.03 | locus YNL298W, strain CLA4, active compounds read low 1.01 | locus YNL307C, strain MCK1, active compounds read low 1.01 | locus YNL322C, strain KRE1 (second series), active compounds read low 1.04 | locus YNL322C, strain KRE1, active compounds read low 1.02 | locus YNR049C, strain mso1, active compounds read low 1.04 | locus YNR052C, strain pop2, active compounds read low 1.03 | locus YOL006C, strain TOP1, active compounds read low 1.19 | locus YOL012C, strain htz1 1 | locus YOL147C, strain pex11, active compounds read low 1.02 | locus YOR001W, strain rrp6, active compounds read low 1.08 | locus YOR061W, strain CKA2, active compounds read low 1.02 | locus YOR069W, strain VPS5, active compounds read low 1.02 | locus YOR070C, strain gyp1, active compounds read low 1.05 | locus YOR080W, strain dia2, active compounds read low 1.03 | locus YOR083W, strain WHI5, active compounds read low 1.03 | locus YOR106W, strain vam3, active compounds read low 1.04 | locus YOR136W, strain idh2, active compounds read low 1 | locus YOR144C, strain elg1, active compounds read low 1.01 | locus YOR184W, strain ser1, active compounds read low 1.05 | locus YOR231W, strain MKK1, active compounds read low 1.05 | locus YOR265W, strain rbl2, active compounds read low 1.04 | locus YOR270C, strain vph1, active compounds read low 1.14 | locus YOR290C, strain snf2, active compounds read low 1.04 | locus YOR316C, strain cot1, active compounds read low 1 | locus YPL051W, strain arl3, active compounds read low 1.05 | locus YPL055C, strain LGE1, active compounds read low 1.06 | locus YPL078C, strain atp4, active compounds read low 1.02 | locus YPL106C, strain sse1, active compounds read low 1.02 | locus YPL240C, strain hsp82, active compounds read low 1.03 | locus YPL256C, strain CLN2, active compounds read low 1.04 | locus YPR119W, strain clb2, active compounds read low 1.02 | locus YPR141C, strain kar3, active compounds read low 0.991 | locus YPR163C, strain tif3, active compounds read low 1.04 | locus YPR167C, strain met16, active compounds read low 1 | strain wtn01, active compounds read low 1.04
